These results are taken from PubChem BioAssay AID686979 (National Center for Advancing Translational Sciences (NCATS), 2013).

SMILES strings stand for the structures. Screen size: about 420,000 compounds; about 50,000 (12%) were called active. Roughly 26% stayed inconclusive and do not appear here. The entries come from a sample that favours actives as a whole. Values without a mark were called inactive. Calls follow the shape of the dose curve; as a rule, active = well fitted inhibition curve with a large enough effect; inconclusive = small, poorly fitted or top-dose-only effect; inactive = flat fitted curve, though single readings scatter.
% is scaled to controls: 0 for no effect and ±100 for the full control effect; potency is read from the fitted curve at half-maximal effect.

The assay can be described thus: qHTS for Inhibitors of human tyrosyl-DNA phosphodiesterase 1 (TDP1): qHTS in cells in presence of CPT. Also: nearly all actives have a fitted effect of over 55% in size. The settings on record: chicken DT40 Tdp1-/-;hTDP1 cells + 20 nM CPT, ATP luminescence, 48 h; series mostly up to 46.2 µM; activity change, negative = growth inhibition: at the top concentration. In outline: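 Chicken DT40 Tdp1-/- cells stably complemented with human TDP1 were seeded at 400 cells/well in medium containing 20 nM camptothecin, exposed to pin-transferred compounds, and grown at 37 °C for at least 48 hr. Viability was read as ATP luminescence.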
As to `COc1ccc(CCNC(=O)C(=O)NCC2CCNCC2)cc1OC`, the “activity change, negative = growth inhibition” value is 2.42%. The same measure, in the same setting: as for `Cc1ccc(C(=O)Nc2ccc(OCc3cc(=O)n4c(C)csc4n3)cc2)cc1`, the figure is 0.415%; as for `COC(=O)c1ccc(Nc2ncnc3sccc23)cc1`, -7.33%. As for `O=C(COC(=O)c1c(Cl)cccc1Cl)Nc1cccc(S(=O)(=O)NC2=NCCCCC2)c1`, the “activity change, negative = growth inhibition” value is -27.6%. `OCCn1c(-c2ccccc2)csc1=Nc1ccccc1`: the Potency was 25.9 µM (active). On to `O=C1NC(c2ccccc2)CCC1(Cl)Cl` (stereo unspecified), for which the “activity change, negative = growth inhibition” value is 3.71%.

`O=C(NNC(=O)C1CCC1)c1ccccc1`: the “activity change, negative = growth inhibition” value was 0.324%. The same measure, in the same setting: the result for `CC1(C)c2[nH]c3ccccc3c2C[C@H]2C(=O)N(N)CC(=O)N21` reads 30.9%. On to `O=C1C(Cc2ccc(O)cc2)NC(=S)N1Cc1ccccc1` (stereo unspecified), for which the “activity change, negative = growth inhibition” value was -3.2%. On to `Cc1cc2cc(CNC(=O)c3cccs3)ccc2[nH]1`, for which the “activity change, negative = growth inhibition” value was -0.633%. For the compound `O=C1c2ccccc2C(=O)N1c1ccc(S(=O)(=O)N2CCOCC2)c2ccccc12`, the “activity change, negative = growth inhibition” value is -5.84%. The same measure, in the same setting: as for `CCCC/C=C/c1cccc2nncn12`, the figure is -26.4%. `CCc1cc(=O)oc2cc(C)cc(OCC(=O)N3CCC[C@@H]3C(=O)O)c12`: the “activity change, negative = growth inhibition” value was -1.07%.

As for `Cc1ccc(-c2nc3ccc(Br)cn3c2Cc2ccccc2C(F)(F)F)cc1`, the Potency is 16.4 µM (active). Take `O=S(=O)(NCc1cccnc1)c1ccc(Br)s1`: the “activity change, negative = growth inhibition” value is -22.4%. In the case of `COc1ccc(CCNC(=O)COC(=O)Cc2ccccc2F)cc1`, the “activity change, negative = growth inhibition” value was -7.27%. `COc1ccc(C(=O)COC(=O)Cn2cnc3c2c(=O)n(C)c(=O)n3C)c(OC)c1`: the “activity change, negative = growth inhibition” value is 11.2%. Turning to `COc1cc(-c2cc3n(C)c(C)c(CCC(=O)Nc4ccc(F)cc4)c(=O)n3n2)cc(OC)c1OC`, the “activity change, negative = growth inhibition” value was -2.72%. In the case of `CC(=O)N1CCOc2ccc(S(=O)(=O)N3CCC(C(=O)Nc4ccccc4F)CC3)cc21`, the “activity change, negative = growth inhibition” value is -1.73%. Consider `COc1cc2nc(NCC(C)c3ccccc3)n3nc(-c4ccccc4)nc3c2cc1OC` (stereo unspecified), for which the Potency is 16.4 µM (active).

Regarding `CN(CCO)S(=O)(=O)c1ccc2c(c1)C(=O)c1cc(S(=O)(=O)N(C)CCO)ccc1-2`, the “activity change, negative = growth inhibition” value is 3%. Take `CC(C)CC(=O)NC(=S)Nc1ccc(F)cc1F`: the “activity change, negative = growth inhibition” value was -3.59%. Turning to `Cn1cc(CN2CCCCC2c2ccccn2)c(-c2ccc3c(c2)OCCO3)n1` (stereo unspecified), the “activity change, negative = growth inhibition” value is -3.9%. Consider `Nc1ncnc2c1ncn2[C@@H]1O[C@H](CNC(=O)[C@H](N)Cc2cccnc2)[C@@H](O)[C@H]1O`, for which the “activity change, negative = growth inhibition” value was 0.794%. As for `COc1ccc(C(CNCC(=O)Nc2ccccc2F)N(C)C)cc1` (stereo unspecified), the “activity change, negative = growth inhibition” value was -3.81%.

Take `COc1ccccc1N(CC(=O)Nc1c(C)n(C)n(-c2ccccc2)c1=O)S(=O)(=O)c1ccccc1`: the “activity change, negative = growth inhibition” value is -1.58%. Still for that read-out and setting: as for `CCC(C)CCN1CCN=C1N(C)C` (stereo unspecified), the figure is -8.01%; as for `COc1cc(OC)c(C(=O)NCc2ccc3c(c2)OCO3)cc1OC`, 24.6%.

In the case of `COc1cccc(CN(C)C(=O)CC[C@H]2O[C@@H](n3cnc4c(NC(=O)c5ccccc5)ncnc43)[C@H](O)[C@@H]2O)c1`, the “activity change, negative = growth inhibition” value was -19.3%. Consider `CC(C)CC(=O)Nc1ccc(Cc2ccncc2)cc1`, for which the “activity change, negative = growth inhibition” value was -22.1%. Still for that read-out and setting: as for `COc1ccc(Cl)cc1NC(=O)CN1CCN(C(=O)N2CCOCC2)CC1`, the figure is 0.0115%; as for `CN1CCN(S(=O)(=O)c2ccc(Nc3ccc(F)cc3)nc2)CC1`, -5.23%. Same read-out and setting: the result for `CCCC(=O)Nc1ccc(C(=O)N/N=C/c2ccc[nH]2)cc1` reads -17.9%; that for `O=C(COC(=O)Cn1[nH]c(=O)c2ccccc2c1=O)Nc1c(Cl)cccc1C(F)(F)F`, -6.62%. For the compound `COc1cc(/C=N/Nc2nc3ccccc3s2)ccc1O`, the Potency was 1.46 µM (active). For the compound `O=C(c1ccc(Cl)c(S(=O)(=O)N2CCCCCC2)c1)N1CCN(c2ccc(O)cc2)CC1`, the Potency is 18.4 µM (active). Same read-out and setting: as for `CN(O)C(=S)c1ccccc1`, the figure is 0.13 µM (active).

`COc1ccc2c(c1)c(C(=O)N/N=C/c1cccs1)c(C)n2C`: the Potency is 9.2 µM (active).

For `COc1ccccc1C(=O)NCC(=O)OCC(=O)Nc1nnc(-c2ccccc2)o1`, the “activity change, negative = growth inhibition” value is -2.33%.

As for `CNC(=S)N/N=C/c1ccc(OCc2ccccc2)c(Br)c1`, the Potency was 9.2 µM (active). As for `Cc1cc(OC(=O)c2ccc(OC(C)C)cc2)c([N+](=O)[O-])c(=O)[nH]1`, the “activity change, negative = growth inhibition” value is -2.01%. On the same count and under the same terms, the result for `O=C(C[C@H]1CC[C@H]2[C@@H](COC[C@H](O)CN2C(=O)c2ccccn2)O1)N1CCN(c2ccccc2)CC1` reads -15.1%; that for `CCC1OC(c2ccc([N+](=O)[O-])cc2)=Nc2ccccc21` (stereo unspecified), 3.74%; that for `CC(NC(=O)c1ccco1)c1ccc2c(c1)OCO2` (stereo unspecified), -3.51%. Take `CC1(C)CC(=O)C2=C(C1)Nc1cc(C(=O)c3ccccc3)ccc1NC2c1ccccn1` (stereo unspecified): the “activity change, negative = growth inhibition” value is 4.03%. Consider `C(=Nc1ccc(/C=C/c2ccnc3ccccc23)cc1)Nc1ccc(/C=C/c2ccnc3ccccc23)cc1`, for which the Potency was 10 µM (active). As to `CC(=O)c1ccc(N2CCN(S(=O)(=O)c3ccc4c(c3)CC(=O)N4C)CC2)cc1`, the “activity change, negative = growth inhibition” value was -14.5%. Same read-out and setting: the result for `CCS(=O)(=O)N1CCC(C(=O)N2CCN(c3ccccc3)CC2)CC1` reads -9.24%; that for `Cc1ccc2c(c1)N(CCCC(=O)NCc1cccnc1)C(=O)CO2`, 13.5%; that for `Cc1nc(CC(=O)NNS(=O)(=O)c2ccc(F)c(Cl)c2)cs1`, 1.93%. Still for that read-out and setting: as for `CN(C)S(=O)(=O)c1ccc(Cl)c(NC(=O)COC(=O)CC(NC(N)=O)c2ccc(Cl)cc2)c1` (stereo unspecified), the figure is -19.7%.
